# In PubChem BioAssay (NCI):
# The panel holds about 79,000 compounds, 15% with a hit somewhere; the sample as a whole holds those more often. A number with no mark means an inactive call. Activity calls are given as the source filed them. Cut-off read from the data, not from the text of the source: active = growth inhibition above about 70%; inactive = the rest.
# Legend:
# [1] = NCI Yeast Anticancer Drug Screen. Data for the rad52 strain (AID 147);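 note: 0% = growth of vehicle-treated control cultures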; conditions: S. cerevisiae rad52 mutant growth inhibition, stronger effect = higher value
# In short: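 Inhibition of yeast growth, referenced to vehicle controls, was the measured output for a strain with defective DNA damage repair.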
# [2] = NCI Yeast Anticancer Drug Screen. Data for the wt1 strain (AID 149);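 note: 0% = growth of vehicle-treated wt1 cultures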; conditions: S. cerevisiae wt1 strain (SPY 50644) growth inhibition, stronger effect = higher value
# In short: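 Readout: yeast growth inhibition, normalised to vehicle controls, in the wt1 strain exposed to test compounds.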
# [3] = NCI Yeast Anticancer Drug Screen. Data for the rad50EPP+ strain (AID 151);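 note: 0% = growth of vehicle-treated control cultures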; conditions: S. cerevisiae rad50 mutant strain, stronger effect = higher value
# In short: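 Genetically defined yeast (rad50EPP+, DNA damage repair alteration) is grown with compound, and inhibition of growth is expressed relative to vehicle-treated controls.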
# [4] = NCI Yeast Anticancer Drug Screen. Data for the mgt1 strain (AID 153); conditions: S. cerevisiae mgt1 mutant growth inhibition, stronger effect = higher value
# In short: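 In the mgt1 strain, test compounds were added and growth inhibition was determined relative to vehicle-treated controls.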
# [5] = NCI Yeast Anticancer Drug Screen. Data for the rad50 strain (AID 155);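 note: 0% = growth of vehicle-only cultures of the same strain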; conditions: S. cerevisiae rad50 strain growth inhibition, stronger effect = higher value
# In short: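 Compounds were tested on a yeast strain with an engineered DNA damage repair alteration; the reported value is growth inhibition normalised to vehicle treatment.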
# [6] = NCI Yeast Anticancer Drug Screen. Data for the mec2-1 strain (AID 157); conditions: S. cerevisiae mec2-1 strain, stronger effect = higher value
# In short: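 Each compound was tested on mec2-1 yeast, a strain altered in DNA damage repair or cell cycle control. Growth inhibition is reported relative to vehicle.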
# [7] = NCI Yeast Anticancer Drug Screen. Data for the rad14 strain (AID 159);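 note: 0% = growth of vehicle-treated control cultures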; conditions: S. cerevisiae rad14 strain growth inhibition, stronger effect = higher value
# In short: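 Compound-treated yeast with a defined DNA-repair lesion; growth inhibition normalised to vehicle-treated cultures.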
# [8] = NCI Yeast Anticancer Drug Screen. Data for the sgs1 mgt1 strain (AID 161);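 note: 0% = growth of cultures given vehicle only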; conditions: S. cerevisiae sgs1 mgt1 strain, stronger effect = higher value
# In short: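 Mutant yeast exposed to compound; growth scored against vehicle-only wells.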
# [9] = NCI Yeast Anticancer Drug Screen. Data for the CLN2oe strain (AID 163);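 note: 0% = growth of vehicle-only control cultures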; conditions: S. cerevisiae CLN2oe strain, stronger effect = higher value
# In short: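 First, the altered yeast strain was treated with each compound; second, its growth was measured; finally, inhibition was derived by comparison with vehicle controls.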
# [10] = NCI Yeast Anticancer Drug Screen. Data for the cln2 rad14 strain (AID 165);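 note: 0% = growth equal to vehicle treated cultures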; conditions: S. cerevisiae cln2 rad14 strain, stronger effect = higher value
# In short: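 Test compounds were added to cln2 rad14 yeast cultures; inhibition of growth was then determined by comparison with vehicle treatment.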
# [11] = NCI Yeast Anticancer Drug Screen. Data for the bub3 strain (AID 167); conditions: S. cerevisiae bub3 mutant strain, stronger effect = higher value
# In short: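 Growth of a checkpoint-deficient yeast mutant is measured after compound exposure. Values represent inhibition relative to vehicle.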
# [12] = NCI Yeast Anticancer Drug Screen. Data for the wt2 strain (AID 169);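 note: 0% = growth of vehicle-treated yeast cultures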; conditions: S. cerevisiae wt2 strain growth inhibition, stronger effect = higher value
# In short: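 The panel's yeast strains carry defined changes in DNA repair or cell cycle genes. Each strain is grown with compound, and growth loss is scored relative to vehicle.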
# [13] = NCI Yeast Anticancer Drug Screen. Data for the mlh1 strain (AID 171);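 note: 0% = growth of vehicle-treated control cultures of the same strain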; conditions: S. cerevisiae mlh1 strain growth inhibition, stronger effect = higher value
# In short: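 Inhibition values reflect reduced yeast growth in the presence of compound, referenced to vehicle controls, using a strain chosen for its alteration in DNA repair or cell cycle control.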
# [14] = NCI Yeast Anticancer Drug Screen. Data for the sgs1 strain (AID 173);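 note: 0% = growth of vehicle-only control cultures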; conditions: S. cerevisiae sgs1 mutant, stronger effect = higher value
# In short: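 Vehicle-treated cultures served as reference for growth inhibition of a yeast strain altered in DNA damage repair or cell cycle control after compound exposure.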
# [15] = NCI Yeast Anticancer Drug Screen. Data for the mlh1 rad18 strain (AID 175); conditions: S. cerevisiae mlh1 rad18 strain growth inhibition, stronger effect = higher value
# In short: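 Inhibition values reflect reduced growth of mutant yeast versus vehicle-treated controls following compound exposure; the mutations affect DNA damage repair.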
# [16] = NCI Yeast Anticancer Drug Screen. Data for the rad18 strain (AID 177); conditions: S. cerevisiae rad18 mutant growth inhibition, stronger effect = higher value
# In short: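 Steps: expose repair-mutant yeast to compound; measure growth; express as inhibition relative to vehicle control.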
# [17] = at 5.0 µM (retest, dose inferred, filed as 0.5)
# [18] = at 50.0 µM (retest, dose inferred, filed as 5.0)
smiles,measurement,setting,value
COc1cc2c(cc1[N+](=O)[O-])C(=O)C(Br)(Br)CCC2,growth inhibition,[1]; at 1.2 µM,39%
same,growth inhibition,[1]; at 3.7 µM,63%
same,growth inhibition,[1]; at 11.0 µM,98% (active)
same,growth inhibition,[1]; at 33.0 µM,99% (active)
same,growth inhibition,[1]; at 100.0 µM,94% (active)
same,growth inhibition,[2]; at 1.2 µM,38%
same,growth inhibition,[2]; at 3.7 µM,50%
same,growth inhibition,[2]; at 11.0 µM,91% (active)
same,growth inhibition,[2]; at 33.0 µM,99% (active)
same,growth inhibition,[2]; at 100.0 µM,98% (active)
same,growth inhibition,[3]; at 1.2 µM,40%
same,growth inhibition,[3]; at 3.7 µM,73% (active)
same,growth inhibition,[3]; at 11.0 µM,99% (active)
same,growth inhibition,[3]; at 33.0 µM,100% (active)
same,growth inhibition,[3]; at 100.0 µM,96% (active)
same,growth inhibition,[4]; at 1.2 µM,50%
same,growth inhibition,[4]; at 3.7 µM,73% (active)
same,growth inhibition,[4]; at 11.0 µM,100% (active)
same,growth inhibition,[4]; at 33.0 µM,99% (active)
same,growth inhibition,[4]; at 100.0 µM,97% (active)
same,growth inhibition,[5]; at 1.2 µM,42%
same,growth inhibition,[5]; at 3.7 µM,50%
same,growth inhibition,[5]; [17],8%
same,growth inhibition,[5]; at 11.0 µM,97% (active)
same,growth inhibition,[5]; at 33.0 µM,99% (active)
same,growth inhibition,[5]; [18],98% (active)
same,growth inhibition,[5]; at 50.0 µM,91.2% (active)
same,growth inhibition,[5]; at 100.0 µM,95% (active)
same,growth inhibition,[6]; at 1.2 µM,35%
same,growth inhibition,[6]; at 3.7 µM,41%
same,growth inhibition,[6]; [17],31%
same,growth inhibition,[6]; at 11.0 µM,99% (active)
same,growth inhibition,[6]; at 33.0 µM,100% (active)
same,growth inhibition,[6]; [18],100% (active)
same,growth inhibition,[6]; at 50.0 µM,93.5% (active)
same,growth inhibition,[6]; at 100.0 µM,96% (active)
same,growth inhibition,[7]; at 1.2 µM,33%
same,growth inhibition,[7]; at 3.7 µM,44%
same,growth inhibition,[7]; at 11.0 µM,99% (active)
same,growth inhibition,[7]; at 33.0 µM,100% (active)
same,growth inhibition,[7]; at 100.0 µM,96% (active)
same,growth inhibition,[8]; [17],49%
same,growth inhibition,[8]; [18],100% (active)
same,growth inhibition,[8]; at 50.0 µM,90% (active)
same,growth inhibition,[9]; at 1.2 µM,21%
same,growth inhibition,[9]; at 3.7 µM,21%
same,growth inhibition,[9]; at 11.0 µM,55%
same,growth inhibition,[9]; at 33.0 µM,98% (active)
same,growth inhibition,[9]; at 100.0 µM,93% (active)
same,growth inhibition,[10]; [17],25%
same,growth inhibition,[10]; [18],98% (active)
same,growth inhibition,[10]; at 50.0 µM,90% (active)
same,growth inhibition,[11]; at 1.2 µM,9%
same,growth inhibition,[11]; at 3.7 µM,36%
same,growth inhibition,[11]; [17],42%
same,growth inhibition,[11]; at 11.0 µM,98% (active)
same,growth inhibition,[11]; at 33.0 µM,99% (active)
same,growth inhibition,[11]; [18],99% (active)
same,growth inhibition,[11]; at 50.0 µM,90% (active)
same,growth inhibition,[11]; at 100.0 µM,92% (active)
same,growth inhibition,[12]; at 1.2 µM,6%
same,growth inhibition,[12]; at 3.7 µM,11%
same,growth inhibition,[12]; at 11.0 µM,90% (active)
same,growth inhibition,[12]; at 33.0 µM,99% (active)
same,growth inhibition,[12]; at 100.0 µM,95% (active)
same,growth inhibition,[13]; at 1.2 µM,50%
same,growth inhibition,[13]; at 3.7 µM,73% (active)
same,growth inhibition,[13]; at 11.0 µM,100% (active)
same,growth inhibition,[13]; at 33.0 µM,99% (active)
same,growth inhibition,[13]; at 100.0 µM,97% (active)
same,growth inhibition,[14]; at 1.2 µM,38%
same,growth inhibition,[14]; at 3.7 µM,45%
same,growth inhibition,[14]; at 11.0 µM,83% (active)
same,growth inhibition,[14]; at 33.0 µM,99% (active)
same,growth inhibition,[14]; at 100.0 µM,97% (active)
same,growth inhibition,[15]; [17],18%
same,growth inhibition,[15]; [18],99% (active)
same,growth inhibition,[15]; at 50.0 µM,90.8% (active)
same,growth inhibition,[16]; at 1.2 µM,33%
same,growth inhibition,[16]; at 3.7 µM,64%
same,growth inhibition,[16]; at 11.0 µM,96% (active)
same,growth inhibition,[16]; at 33.0 µM,99% (active)
same,growth inhibition,[16]; at 100.0 µM,95% (active)
O=C1c2ccccc2-c2n[nH]c3cccc1c23,growth inhibition,[1]; at 1.2 µM,-28%
same,growth inhibition,[1]; at 3.7 µM,10%
same,growth inhibition,[1]; at 11.0 µM,69%
same,growth inhibition,[1]; at 33.0 µM,84% (active)
same,growth inhibition,[1]; at 100.0 µM,78% (active)
same,growth inhibition,[2]; at 1.2 µM,-21%
same,growth inhibition,[2]; at 3.7 µM,-28%
same,growth inhibition,[2]; at 11.0 µM,-12%
same,growth inhibition,[2]; at 33.0 µM,10%
same,growth inhibition,[2]; at 100.0 µM,11%
same,growth inhibition,[3]; at 1.2 µM,7%
same,growth inhibition,[3]; at 3.7 µM,69%
same,growth inhibition,[3]; at 11.0 µM,86% (active)
same,growth inhibition,[3]; at 33.0 µM,88% (active)
same,growth inhibition,[3]; at 100.0 µM,73% (active)
same,growth inhibition,[4]; at 1.2 µM,-40%
same,growth inhibition,[4]; at 3.7 µM,-32%
same,growth inhibition,[4]; at 11.0 µM,-10%
same,growth inhibition,[4]; at 33.0 µM,27%
same,growth inhibition,[4]; at 100.0 µM,32%
same,growth inhibition,[5]; at 1.2 µM,-21%
same,growth inhibition,[5]; at 3.7 µM,29%
same,growth inhibition,[5]; [17],100% (active)
same,growth inhibition,[5]; at 11.0 µM,67%
same,growth inhibition,[5]; at 33.0 µM,79% (active)
same,growth inhibition,[5]; [18],99% (active)
same,growth inhibition,[5]; at 50.0 µM,69.2%
same,growth inhibition,[5]; at 100.0 µM,74% (active)
same,growth inhibition,[6]; at 1.2 µM,-67%
same,growth inhibition,[6]; at 3.7 µM,-38%
same,growth inhibition,[6]; [17],100% (active)
same,growth inhibition,[6]; at 11.0 µM,-5%
same,growth inhibition,[6]; at 33.0 µM,26%
same,growth inhibition,[6]; [18],100% (active)
same,growth inhibition,[6]; at 50.0 µM,54.3%
same,growth inhibition,[6]; at 100.0 µM,46%
same,growth inhibition,[7]; at 1.2 µM,-18%
same,growth inhibition,[7]; at 3.7 µM,-24%
same,growth inhibition,[7]; at 11.0 µM,-6%
same,growth inhibition,[7]; at 33.0 µM,23%
same,growth inhibition,[7]; at 100.0 µM,28%
same,growth inhibition,[8]; [17],-5%
same,growth inhibition,[8]; [18],86% (active)
same,growth inhibition,[8]; at 50.0 µM,78.1% (active)
same,growth inhibition,[9]; at 1.2 µM,-52%
same,growth inhibition,[9]; at 3.7 µM,-21%
same,growth inhibition,[9]; at 11.0 µM,-26%
same,growth inhibition,[9]; at 33.0 µM,-6%
same,growth inhibition,[9]; at 100.0 µM,1%
same,growth inhibition,[10]; [17],44%
same,growth inhibition,[10]; [18],87% (active)
same,growth inhibition,[10]; at 50.0 µM,38.9%
same,growth inhibition,[11]; at 1.2 µM,-1%
same,growth inhibition,[11]; at 3.7 µM,-15%
same,growth inhibition,[11]; [17],0%
same,growth inhibition,[11]; at 11.0 µM,22%
same,growth inhibition,[11]; at 33.0 µM,46%
same,growth inhibition,[11]; [18],89% (active)
same,growth inhibition,[11]; at 50.0 µM,65.6%
same,growth inhibition,[11]; at 100.0 µM,53%
